# A selection: hits, their analogues and other compounds. The true share with any hit is near 2%.
# STK33 inh – blocks human STK33 kinase activity; Q9BYT3; ADP-Glo luminescence, MBP substrate; inhibition, % at 12.5 µM; hit rate 0.44% among 27,000; AID 2322; in the data active = inhibition above about 20%; inconclusive = no clear call, values can overlap the other calls
# ID4 SMM – ID4 (human) binding | hit rate 1.2% among 31,000 | P47928 | AID 624137 | calls only | small molecule microarray, Flag-ID4 binding, fluorescence F/B; call rule not given here;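 also: a binder raises fluorescence above local background on the spot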
# Target sequence (P47928 whole entry, looked up): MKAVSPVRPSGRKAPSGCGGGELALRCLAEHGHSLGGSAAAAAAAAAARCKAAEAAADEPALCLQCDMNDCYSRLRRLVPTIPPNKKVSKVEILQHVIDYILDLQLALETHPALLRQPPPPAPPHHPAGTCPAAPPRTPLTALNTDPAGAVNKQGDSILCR
# mut p53 react – re-activators of the mutant p53 pathway. SW480 PUMA-promoter luciferase, p53 mutant reactivation. activation, % at 9.98 µM. hit rate 1.5% among 28,000; in the data active = activation above about 52%; inconclusive = no clear call, values can overlap the other calls
# * marks the source's active call; other numbers are inactive results; i = inactive; ? = inconclusive; / = not tested or not shown; + = active, no number.
SMILES,STK33 inh,ID4 SMM,mut p53 react
CC(=O)Nc1ccc(OCC(=O)Nc2ccc(Cl)c(Cl)c2)cc1,4.4,i,64.6*
COc1ccc(NC(=S)NC(=O)C(C)Oc2ccc(Cl)cc2Cl)c([N+](=O)[O-])c1 (centres undefined),-0.3,i,2.5
O=C(O)c1cc(NS(=O)(=O)c2cccc3cccnc23)ccc1O,-2.3,i,0.5
C[C@@H]1CN([C@@H](C)CO)C(=O)CCCn2nncc2CO[C@H]1CN(C)S(C)(=O)=O,0.6,/,/
OC(COc1ccc(Cl)cc1)Cn1cnc(-c2ccccc2)c1 (centres undefined),20.9*,i,-1.4
O=C(C(NS(=O)(=O)c1cccc2nsnc12)c1ccccc1)N1CCc2ccccc21 (centres undefined),/,i,-4.1
COc1cc(SC)ccc1C(=O)NCCc1c[nH]c2ccccc12,0.9,i,12.2
O=C(CSc1nc2sc3c(c2c(=O)n1Cc1ccco1)CCC3)c1ccccc1,-2.0,i,14.3
NS(=O)(=O)c1ccc(NC(=O)CN2CCN(Cc3ccccc3)CC2)cc1,-5.1,+,3.3
CN(C)CCCO[C@H]1[C@@H](C(O)CO)OC2OC(C)(C)O[C@@H]21 (some centres undefined),0.7,/,/
COc1ccc(NC(=O)CN2CCN(S(=O)(=O)c3ccccc3)CC2)cc1,2.1,i,5.2
COc1ccc(NC(=O)COc2cc(C)cc(C)c2C)c([N+](=O)[O-])c1,0.5,i,-6.9
COc1ccc(NC(=O)CSc2nc3ccccc3o2)c([N+](=O)[O-])c1,-0.6,i,69.1*
Cc1ccc(NC(=O)COc2ccc(CO)cc2Br)cc1,-2.8,i,-18.7
CCc1ccc(OCC(=O)Nc2ccccc2-c2nc3ccccc3s2)cc1,-4.1,i,22.9
COc1ccc(-n2c(SCC(=O)Nc3ccc(Cl)cc3C)nnc2-c2ccccc2F)cc1,2.5,i,-1.2
COc1cc(C2NC(=S)NC(C)=C2C(=O)Nc2ccccc2Cl)ccc1OCC#N (centres undefined),-4.7,i,10.7
CSc1cccc(NC(=O)CSc2nnc(-c3ccc(Br)cc3)o2)c1,-0.5,i,48.4
O=C(CSc1nnc(-c2cccc([N+](=O)[O-])c2)o1)c1ccc2c(c1)OCCO2,3.8,i,-14.5
Cc1c(NC(=O)COc2ccccc2Cl)cccc1C(=O)O,1.1,i,15.0
Cc1ccc(S(=O)(=O)N(C)c2ccc(C(=O)Nc3cccc(N(C)S(C)(=O)=O)c3)cc2)cc1,-5.3,i,-0.7
COc1ccc(-c2nc3ccccc3s2)cc1NC(=O)COc1ccc(Br)cc1,6.6,i,79.1*
CC(=O)N(c1ccc2oc3c(c2c1)CCCC3)S(=O)(=O)c1cccc2cccnc12,1.8,i,-3.8
COC(=O)c1cc(OC)c(OC)cc1NC(=O)COc1ccc(Cl)cc1Cl,1.1,i,-8.7
Cc1c(Cl)cccc1NC(=O)Cn1cc(C(=O)c2ccccc2)c2ccccc21,0.3,i,-12.6
SMILES,STK33 inh,ID4 SMM,mut p53 react
O=C(Nc1ccc(Cl)cc1Cl)NC(Cc1ccc(O)cc1)C(=O)O (centres undefined),-3.6,+,0.1
Cc1csc2c(SCC(O)C(F)(F)F)ncnc12 (centres undefined),/,i,56.4*
C[C@@H]1CN([C@@H](C)CO)C(=O)c2cc(NC(=O)CCCN(C)C)ccc2O[C@H]1CN(C)C(=O)Nc1cccc2ccccc12,/,+,2.6
COc1ccc(-n2nc3cc(C)c(NC(=O)COc4ccc(Cl)cc4Cl)cc3n2)cc1,0.6,i,-13.2
CCCCN(C)S(=O)(=O)c1cc(-c2nnc3c4ccccc4c(C)nn23)ccc1OC,-5.5,i,8.9
COC(=O)c1ccc(NC(=O)CSC(=S)N2CCOCC2)cc1,0.6,/,/
Cc1ccccc1C(=O)Nc1ccc2nc(SCC(=O)Nc3ccc([N+](=O)[O-])cc3)sc2c1,-4.7,i,20.0
O=C(COc1ccc(Br)cc1Cl)Nc1ccccc1CO,1.6,i,75.5*
CC(CNc1ccccc1)C(=Nc1ccccc1)Nc1ccccc1 (centres undefined),8.0,/,/
Cc1noc(C)c1S(=O)(=O)N(C)C[C@@H]1OCc2cnnn2CCCC(=O)N([C@@H](C)CO)C[C@@H]1C,-3.9,+,-1.7
C[C@H]1CN([C@@H](C)CO)C(=O)CCCn2cc(nn2)CO[C@@H]1CN(C)CC1CCCCC1,0.0,+,/
Cc1sc2ncnc(SCC(=O)C(C)(C)C)c2c1C,-2.2,i,59.9*
COc1cc(NC(=O)COc2c(Cl)c(C)c(Cl)c(C)c2Cl)c(OC)cc1Cl,-3.9,i,-3.5
COc1ccc(Cl)cc1NC(=O)COc1ccccc1[N+](=O)[O-],-5.1,i,22.5
COc1ccc(OCC(=O)Nc2cc(OC)c(Cl)cc2OC)cc1,3.9,i,81.6*
CCOc1ccc(NC(=O)C(C)O)c([N+](=O)[O-])c1 (centres undefined),-0.2,i,?
CS(=O)(=O)N(CC(=O)Nc1cccc(Br)c1)c1cc(Cl)c(Cl)cc1Cl,0.1,i,15.3
CCC(SC1=NCCS1)C(=O)Nc1ccc(NC(C)=O)cc1 (centres undefined),5.4,i,-1.2
N=c1c2cnn(-c3ccccc3)c2ncn1/N=C/c1ccc(Cl)cc1,/,i,15.5
Cc1ccc(NC(=O)C(C)Oc2ccc(Cl)cc2Cl)c([N+](=O)[O-])c1 (centres undefined),-0.2,i,77.0*
O=c1c2ccccc2nnn1CN1CCCCC1,1.3,/,/
C[C@@H]1CN([C@H](C)CO)C(=O)c2cc(-c3ccncc3)cnc2O[C@H]1CN(C)C(=O)NC1CCCC1,/,+,5.3
CCn1c(SCC(=O)Nc2ccc(Cl)cc2)nnc1-c1ccco1,-2.4,i,20.2
COc1cc(C)c2c(c1C=O)Oc1c(c(C)c(O)c3c1C(O)OC3=O)OC2=O (centres undefined),14.8,i,/
O=C(O)COc1c(-c2ccccc2)oc2ccccc2c1=O,2.6,i,-10.8
SMILES,STK33 inh,ID4 SMM,mut p53 react
O=C(COc1ccccc1CO)Nc1ccccc1,-3.8,i,77.4*
COCc1cc(C)n(CC(=O)Nc2cc(Cl)ccc2OC)c(=O)c1C#N,/,i,-3.3
O=C(CSc1ccc(Cl)cc1)Nc1cccc(-c2nnc(-c3ccco3)o2)c1,4.0,i,122.5*
Cc1cc(Cl)ccc1OCC(=O)Nc1cccc(NC(=O)c2ccccc2Cl)c1,-4.2,i,37.6
C[C@@H]1CCCCO[C@H](CN(C)S(=O)(=O)c2cn(C)cn2)[C@@H](C)CN([C@H](C)CO)C(=O)c2cc(NS(C)(=O)=O)ccc2O1,2.6,i,3.0
Cc1cc(C)c(NC(=O)CN(c2ccc(Cl)cc2C)S(C)(=O)=O)c(C)c1,-6.6,i,3.9
O[C@H]1C=C2CCN3Cc4cc5c(cc4C(C23)[C@@H]1O)OCO5 (some centres undefined),2.2,/,/
C=C1[C@H](OC(=O)C(C)CC)[C@@H](OC(=O)C(C)C)[C@@H](O)C(C)(C)/C=C\[C@H](C)C(=O)[C@@]2(O)C[C@H](C)[C@H](O)[C@@H]2[C@H]1OC(=O)C(C)CC (some centres undefined),-9.1,/,/
OC(COc1ccc(Cl)cc1)CSc1ccccn1 (centres undefined),4.1,i,77.7*
O=C(CS(=O)c1ccccc1[N+](=O)[O-])Nc1cccc(C(F)(F)F)c1 (centres undefined),-1.4,i,70.5*
C[C@H]1CN([C@@H](C)CO)C(=O)c2cc(NS(C)(=O)=O)ccc2O[C@H]1CN(C)C(=O)Nc1ccccc1,-1.9,/,/
Cc1ccc(NC(=O)COc2ccc(Cl)c(C)c2)c([N+](=O)[O-])c1,9.3,i,59.4*
C=CCNC(=O)CSc1nnc(-c2ccc3nonc3c2)n1C,/,i,-11.1
COc1cc(Br)c(CN(CCc2ccc(O)cc2)C(=O)C(F)(F)F)cc1O,/,i,-58.4
NCCNc1ccc([N+](=O)[O-])c(NCCO)c1,-3.1,+,-18.8
COc1ccc(S(=O)(=O)N(C)CC(=O)Nc2ccc(I)cc2)cc1OC,3.3,i,-24.8
COc1ccc(NC(=O)COc2ccccc2CO)cc1,0.2,i,25.2

# From PubChem
